An excerpt weighted towards active compounds, which were near 2.3% of everything screened.
A549 viability = A549 cytotoxicity, counter-screen for Nrf2 inhibitors. A549 ARE-Fluc cells, CellTiter-Fluor viability, 18-24 h. Potency, µM (titrated, usually from 46 µM), for the others: at the top dose activity change, negative = cytotoxicity, usual class: inhibitors. 390,000 compounds, 0.16% hits. AID 504648; note: potency is the fitted concentration of half-maximal effect; % is set by controls: 0 for no effect and ±100 for the full control effect
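A549 ARE_Fluc cells in 5% FBS OPTI-MEM were exposed to compounds in concentration-response for 18-24 h at 37 deg C. Viability was read by CellTiter-Fluor fluorescence (Ex 405/Em 525) after 30 min, before the luciferase read.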
mIDH1 inhibitor = human IDH1 R132H inhibition. O75874. Potency, µM (series often up to 76.6 µM), for the others: at the top dose activity change, negative = inhibition, most hits filed as inhibitors. 390,000 compounds, 0.093% hits. IDH1-R132H enzyme, NADPH consumption, diaphorase/resazurin fluorescence. AID 602179; note: potency is the fitted concentration of half-maximal effect; % is set by controls: 0 for no effect and ±100 for the full control effect; nearly all actives have a fitted effect of over 65% in size
Target sequence (O75874 whole entry R132H, stated change not applied): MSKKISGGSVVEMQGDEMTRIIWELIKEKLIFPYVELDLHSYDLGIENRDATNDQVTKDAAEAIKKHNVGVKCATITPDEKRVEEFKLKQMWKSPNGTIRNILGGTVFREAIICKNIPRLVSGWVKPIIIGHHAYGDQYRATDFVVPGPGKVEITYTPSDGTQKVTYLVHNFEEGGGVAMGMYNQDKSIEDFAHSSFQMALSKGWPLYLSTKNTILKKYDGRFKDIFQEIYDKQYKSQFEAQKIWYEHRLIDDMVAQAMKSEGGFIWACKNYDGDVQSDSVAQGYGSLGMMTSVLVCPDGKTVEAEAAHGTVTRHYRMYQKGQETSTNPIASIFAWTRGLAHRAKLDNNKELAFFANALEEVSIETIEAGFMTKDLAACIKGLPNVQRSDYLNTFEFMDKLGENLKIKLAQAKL
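IDH1-R132H (0.5 ug/mL) preincubated 30 min with compound, then NADPH (0.016 mM) and alpha-KG (2 mM) added; 80 min at RT, pH 7.5. Remaining NADPH coupled via diaphorase/resazurin to fluorescence (540/590 nm); concentration-response curves normalized to no-enzyme control.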
Nrf2 inh = inhibitors of Nrf2 signaling. A549 ARE-Fluc reporter, luciferase luminescence, 18-24 h. Potency, µM (highest dose often 46 µM), for inactives: top-dose activity change, negative = inhibition, hits mostly inhibitors. 360,000 compounds, 2.1% hits. AID 504444; note: potency is the fitted concentration of half-maximal effect; % is set by controls: 0 for no effect and ±100 for the full control effect; nearly all actives have a fitted effect of over 60% in size
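A549 ARE_Fluc cells, 5000/well, 5% FBS OPTI-MEM; compounds in dose-response, 18-24 h at 37 °C/5% CO2; CellTiter-Fluor viability read (Ex 405/Em 525), then BugLite luciferase luminescence = Nrf2 activity.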
Giardia kill = Giardia lamblia killing; Giardia lamblia trophozoite viability; activity change, % at 7.66 µM, hits read low; 340,000 compounds, 0.15% hits; AID 540267; in the data active = activity change below about -80%; inconclusive = between about -30% and that limit;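 note: parasites exposed to compound for two days anaerobically before the ATP read; % is set by controls: 0 for no effect and ±100 for the full control effect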
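Killing of trophozoites was scored by loss of ATP luminescence after a 48 hrs anaerobic exposure to compounds at 37 deg C, using 100 cells per well.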
Anesthetic bind = candidate novel general anesthetic via apoferritin binding; P02791; apoferritin/1-aminoanthracene competitive binding, fluorescence; Potency, µM (doses to about 77.5 µM), for the others: top-dose activity change, negative = displacement, hits mostly inhibitors; 350,000 compounds, 0.074% hits; AID 485281; note: potency is the fitted concentration of half-maximal effect; % is set by controls: 0 for no effect and ±100 for the full control effect; nearly all actives have a fitted effect of over 20% in size
Target sequence (P02791 2-175 limits assumed): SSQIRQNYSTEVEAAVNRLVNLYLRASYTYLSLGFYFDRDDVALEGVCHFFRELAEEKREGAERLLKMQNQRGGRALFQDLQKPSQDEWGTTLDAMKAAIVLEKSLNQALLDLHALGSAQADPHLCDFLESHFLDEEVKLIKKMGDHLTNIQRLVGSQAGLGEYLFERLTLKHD
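Concentration-response curves derived by four-parameter Hill fitting of normalized fluorescence, where compounds displaced 1-AMA from 10 uM horse apoferritin following a brief 10 min room-temperature incubation; propofol titration acted as positive control.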
Nrf2 ARE act = Nrf2 pathway activation; AREc32 ARE-luciferase reporter (MCF7-derived line), luminescence, 24 h; Potency, µM (highest dose often 46.1 µM), for inactives: at the highest dose activation, usual class: activators; 410,000 compounds, 0.31% hits; note: potency is the fitted concentration of half-maximal effect; % of control where 0% means no effect; nearly all actives have a fitted effect of over 65% in size
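Steps: seed AREc32_Fluc cells (1000/well, 5% FBS OPTI-MEM); incubate overnight at 37 deg C; add 23 nL compound; incubate 24 hr; add Steady-Glo; hold 30 min RT; read luminescence.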
Active calls of the source: *; [ ] = remark or other dose. Unless noted, calls come from the whole dose curve; as a rule, active = well fitted curve in the direction sought with a large enough effect; inconclusive = small, poorly fitted or top-dose-only effect, or another doubt; inactive = no such curve, though single readings can be large; an effect the other way counts as inactive or inconclusive.

For COc1cccc(-c2c(C#N)c(N)nc3c2c(C)nn3-c2ccccc2)c1O the results were A549 viability inconclusive, mIDH1 inhibitor 0.8%, Nrf2 inh 25.9µM*, Giardia kill -14.2, Anesthetic bind -17.0% and Nrf2 ARE act 4.2%.
`CCOC(=O)C1=C(c2ccccc2)N=c2sc(=Cc3cc(OC)c(OC)c(OC)c3)c(=O)n2C1c1cccs1` (stereo unspecified) gave Nrf2 ARE act -0.6%.
`CC(NC(=O)Cn1c(-c2cccs2)cc2cc(F)ccc21)c1ccccc1` (stereo unspecified) gave A549 viability -1.0%, mIDH1 inhibitor -0.7%, Nrf2 inh 5.5%, Anesthetic bind 2.0% and Nrf2 ARE act 1.0%.
CC(C)n1cnc2c(NCc3ccccc3)cc(N[C@H](C)CO)cc21 was read as A549 viability 23.1µM*, mIDH1 inhibitor 1.4%, Nrf2 inh inconclusive, Giardia kill 29.2 and Nrf2 ARE act -3.2%.
COc1ccc(NC(=S)NC(NC(=O)c2ccccc2Cl)C(Cl)(Cl)Cl)c([N+](=O)[O-])c1 (stereo unspecified) was read as A549 viability inconclusive, mIDH1 inhibitor 0.6%, Nrf2 inh inconclusive, Giardia kill -3.1, Anesthetic bind inconclusive and Nrf2 ARE act -0.8%.
CC(C)(CCCCCCCCCCC(C)(C)CC(=O)O)CC(=O)O was read as Anesthetic bind -1.5%.
For O=C(NC1CCCC1)c1sc(=S)n2c1[nH]c(=O)c1ccccc12 the results were A549 viability inconclusive, mIDH1 inhibitor 7.7%, Nrf2 inh 16.4µM*, Giardia kill -4.1, Anesthetic bind -12.4% and Nrf2 ARE act 2.0%.
COc1ccc2nc(C(F)(F)Cl)c(C#N)c(N)c2c1 was read as A549 viability -3.5%, mIDH1 inhibitor 0.1%, Nrf2 inh 20.6µM*, Giardia kill -12.4, Anesthetic bind -14.3% and Nrf2 ARE act -0.9%.
CCSc1nnc(NC(=O)CSc2nc3c(c(=O)n2CC)SC(C)C3)s1 (stereo unspecified) was read as A549 viability -13.7%, mIDH1 inhibitor 4.4%, Nrf2 inh 18.4µM*, Giardia kill -19.9, Anesthetic bind -2.0% and Nrf2 ARE act -0.3%.
Screening c1ccc(OCCn2c(COc3ccccc3)nc3ccccc32)cc1 returned A549 viability 0.5%, mIDH1 inhibitor -15.8%, Nrf2 inh 3.6%[9.27 µM], Anesthetic bind 10.4% and Nrf2 ARE act 4.0%.
For CCCc1ccc(C2C3=C(CC(C)(C)CC3=O)NC3=C2C(=O)c2ccccc23)cc1 (stereo unspecified) the results were A549 viability inconclusive, mIDH1 inhibitor 0.5%, Nrf2 inh 8.2µM*, Giardia kill -11.8, Anesthetic bind inconclusive and Nrf2 ARE act 0.4%.
For Cc1c(CNC(C)CCc2ccccc2)c(C(=O)O)c(C)n1Cc1ccc(F)cc1Cl (stereo unspecified) the results were A549 viability -8.1%, mIDH1 inhibitor -24.0%, Nrf2 inh 4.6%, Anesthetic bind -7.5% and Nrf2 ARE act 1.0%.
CCN1C(=O)c2ccccc2S(=O)(=O)c2ccc(C(=O)NCc3ccc(C)cc3)cc21 was read as A549 viability 8.8%, mIDH1 inhibitor 5.3%, Nrf2 inh inconclusive, Anesthetic bind 6.3% and Nrf2 ARE act -0.1%.
For O=S(=O)(c1ccc(N=C2NN=C(c3cc(F)ccc3F)CS2)cc1)N1CCOCC1 the results were A549 viability -4.2%, mIDH1 inhibitor 26.1µM*, Nrf2 inh inconclusive, Giardia kill -25.6, Anesthetic bind -9.0% and Nrf2 ARE act 14.0%.
Screening N#Cc1ccccc1-c1cncnc1NCc1cccnc1 returned Anesthetic bind -12.7%.
Screening COC(=O)c1ccc(NC(=O)CCc2c(C)nc3c(c(C)nn3C(C)(C)C)c2C)cc1 returned A549 viability -12.6%, mIDH1 inhibitor 13.3%, Nrf2 inh inconclusive, Anesthetic bind inconclusive and Nrf2 ARE act -3.9%.
For CC(C)C(NS(=O)(=O)c1c(Cl)cccc1Cl)C(=O)OCC(=O)c1c[nH]c2ccccc12 (stereo unspecified) the results were A549 viability inconclusive, mIDH1 inhibitor 4.8%, Nrf2 inh 23.1µM*, Giardia kill -2.7, Anesthetic bind -7.1% and Nrf2 ARE act 0.5%[9.22 µM].
For N#Cc1nc(Nc2ccc(F)cc2)nc(NC2CCCC2)n1 the results were A549 viability -15.5% and Nrf2 inh -13.4%.
CN=c1sc2c(n1C)C(=O)c1ccccc1C2=O was read as A549 viability inconclusive, mIDH1 inhibitor 2.2%, Nrf2 inh 20.6µM*, Giardia kill inconclusive and Nrf2 ARE act 5.5%.
CC(C)N(Cc1nccn1C)C(=O)c1cc(COc2ccc3ncccc3c2)on1 was read as A549 viability -11.5%, mIDH1 inhibitor 0.0%, Nrf2 inh 13µM*, Giardia kill 9.2, Anesthetic bind -4.7% and Nrf2 ARE act 0.1%.
CCN(CC)C(=O)COC(=O)c1cc(-c2ccc(OC)cc2)nc2ccccc12 was read as A549 viability -22.5%, mIDH1 inhibitor -0.1%, Nrf2 inh 23.1µM*, Giardia kill -5.9, Anesthetic bind inconclusive and Nrf2 ARE act 3.0%.
Screening CCOC(=O)c1sc(N2C(=O)c3oc4ccccc4c(=O)c3C2c2ccc(C(C)(C)C)cc2)nc1C (stereo unspecified) returned A549 viability -10.0%, mIDH1 inhibitor 5.5%, Nrf2 inh 0.5%, Anesthetic bind -11.9% and Nrf2 ARE act -0.8%.
`O=C(Nc1ccc(F)cc1)c1cccc(N2C(=O)C3C4C=CC(C4)C3C2=O)c1` (stereo unspecified) gave A549 viability -6.4%, mIDH1 inhibitor -3.4%, Nrf2 inh -20.7%, Giardia kill -1.3, Anesthetic bind inconclusive and Nrf2 ARE act -0.3%.
For CC(=O)c1c(C)[nH]c(C(=O)OCC(=O)Nc2cc(Cl)ccc2[N+](=O)[O-])c1C the results were A549 viability -10.6%, mIDH1 inhibitor 7.8%, Nrf2 inh inconclusive, Giardia kill inconclusive, Anesthetic bind -3.3% and Nrf2 ARE act 7.6%.
Cc1ccc(N/C=C/C(=O)c2ccccc2)cc1Br was read as A549 viability -11.9%, mIDH1 inhibitor 5.6%, Nrf2 inh inconclusive, Giardia kill -3.2, Anesthetic bind -17.3% and Nrf2 ARE act 11.2µM*.
Screening Cc1ccc(N2CC(C(=O)Nc3nnc(C)s3)CC2=O)cc1 (stereo unspecified) returned A549 viability 0.7%, mIDH1 inhibitor 0.8%, Nrf2 inh -11.0%, Giardia kill 10.0, Anesthetic bind -5.4% and Nrf2 ARE act -0.1%.
